According to article PMC3795721, “Screening for Protein-DNA Interactions by Automatable DNA-Protein Interaction ELISA”:

target: AT4G31550 (Arabidopsis thaliana, UniProt Q9SV15 228-325); experiment: DPI-ELISA; DPI-ELISA, streptavidin 384-well plate, 1-2 pmol biotinylated dsDNA per well, crude native E. coli extract, anti-His detection; buffer as in Brand et al. [46],; high values mean tight binding; conditions: tags: C-terminal His (pET-DEST42); label: 5' biotin on forward strand; dsDNA, one strand shown
Sequence (Q9SV15 228-325): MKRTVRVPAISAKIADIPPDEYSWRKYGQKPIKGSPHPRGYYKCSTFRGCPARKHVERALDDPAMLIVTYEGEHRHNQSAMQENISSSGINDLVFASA

Sequence | binding signal
AAAAAAGGGTTTGTCGGGAATTGCCGAAAA | 0.58 ± 0.0849 absorbance
AAAAAAAAGCTTCGGAGTCTTGAGAAAAAA | 0.685 ± 0.0354 absorbance
AAAAAAACCCGTGCCTGCCTATTGCAAAAA | 0.395 ± 0.0495 absorbance
AAAAAAAACTGTCGCCCCCGGCTGGCAAAA | 0.545 ± 0.12 absorbance
AAAAAACAGGCCGATTCCGATCCCGGAAAA | 0.535 ± 0.0919 absorbance
AAAAAATTTGTTCGGGCTCATAACTGAAAA | 0.595 ± 0.148 absorbance
AAAAAATCCTGTTTGCGTTTGATTTTAAAA | 0.51 ± 0.099 absorbance
AAAAAAATCACGGTTCGACCTCCAGCAAAA | 0.7 ± 0.127 absorbance
AAAAAACATGTCGCACCTGTACTAACAAAA | 0.66 ± 0.127 absorbance
AAAAAATGGAAAGACCTATACCGGTCAAAA | 1.09 ± 0.17 absorbance
AAAAAAGCTAGTCGATTCGGCTTAGAAAAA | 0.68 ± 0.17 absorbance
AAAAAACATAACCGCAAAATCCCTACAAAA | 0.545 ± 0.0919 absorbance
AAAAAACTAACCGTCGCAGGCGTGTGAAAA | 0.715 ± 0.134 absorbance
AAAAAATTGTGCCTCTGCCCTCGCCTAAAA | 0.62 ± 0.127 absorbance
